The nature of assay [1]: antimalarial activity against Dd2 strain (AID 2302;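 active = growth inhibition above 50% at the single 2 µM test dose, taken to imply half-maximal potency below 2 µM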;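 also: 0% = DMSO untreated growth and 100% = chloroquine plus artemisinin killed control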). The conditions noted are these: P. falciparum Dd2 in RBCs, LDH growth readout, 72 h; at 2 µM; hits give high values.
Assay [2] is described as follows: HepG2 cytotoxicity, primary screen, cytotoxicity control for P. falciparum antimalarial project, cell-based, ATP luminescence (AID 2303;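 active = inhibition above 50%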;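 also: 0% = DMSO wells and 100% = digitonin-killed cells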). The conditions noted are these: HepG2 viability, 24-48 h, at 10 µM, hits give high values.
In assay [3] the target is L-lactate dehydrogenase (Plasmodium falciparum (isolate CDC / Honduras)) (UniProt Q27743). The experiment in a line: PfLDH activity inhibition – cell lysate, 3D7 strain, counter-screen for P. falciparum growth inhibition project (AID 2304).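 Also: 0% = vehicle and 100% = reference inhibitor.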 The settings on record: P. falciparum 3D7 crude extract, LDH APAD/NBT absorbance; at 2 µM; hits give high values. (Counterscreens check selectivity or assay interference.)

Assay [4] in a line: inhibition of 3D7 malaria parasite growth – strain 3D7 (AID 2306).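 Also: 0% = DMSO wells and 100% = chloroquine plus artemisinin control wells.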 The conditions noted are these: P. falciparum 3D7 erythrocytic growth, LDH absorbance, 72 h; at 2 µM; hits give high values.
Assay [5] concerns the target Calcium-dependent protein kinase 1 (Plasmodium falciparum (isolate 3D7)) (UniProt P62344). The experiment in a line: PfCDPK1 kinase inhibitors, biochemical, TCAMS library (AID 1159585; cut-off not given, nearly all actives have IC50 up to about 0.98 µM;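 also: inhibitors leave more ATP so luminescence rises with inhibition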). The settings on record: recombinant PfCDPK1, Kinase-Glo ATP depletion luminescence.
Assay [6] concerns the target Plasmodium falciparum protein kinase 6 (PK6, PF3D7_1337100) (UniProt Q8IDW1). The experiment in a line: PfPK6 kinase inhibitors, biochemical, TCAMS library (AID 1159586). The conditions noted are these: recombinant PfPK6, Kinase-Glo ATP depletion luminescence.
Assay [7] has as its target Protein kinase 7 (PK7), Plasmodium falciparum 3D7 (PF3D7_0213400) (UniProt Q7YTF7). Nature of the assay: inhibition of Plasmodium PK7 catalytic activity – biochemical, TCAMS antimalarial set, Kinase-Glo luminescence (AID 1159587). The settings on record: recombinant PfPK7, Kinase-Glo ATP depletion luminescence. (Kinase-Glo measures the ATP left after a reaction by luminescence.)

Assay [8] concerns the target Calcium-dependent protein kinase 4 (Plasmodium falciparum (isolate 3D7)) (UniProt Q8IBS5). Nature of the assay: PfCDPK4 kinase inhibitors, biochemical, TCAMS library (AID 1159588; cut-off not given, nearly all actives have IC50 up to about 0.91 µM). The conditions noted are these: recombinant PfCDPK4, Kinase-Glo ATP depletion luminescence.

The text below walks through data of PubChem BioAssay.

A word on the inhibition: it is the drop in the measured response relative to a control, in per cent.

Each structure is given as a SMILES string. Values without a mark were called inactive. For some of these results: Results with a measured potency or affinity are listed apart. Activity calls are given as the source filed them. Unless noted, no rule for the calls is given here.

Sequence of Plasmodium falciparum protein kinase 6 (PK6, PF3D7_1337100) (Q8IDW1 1-305): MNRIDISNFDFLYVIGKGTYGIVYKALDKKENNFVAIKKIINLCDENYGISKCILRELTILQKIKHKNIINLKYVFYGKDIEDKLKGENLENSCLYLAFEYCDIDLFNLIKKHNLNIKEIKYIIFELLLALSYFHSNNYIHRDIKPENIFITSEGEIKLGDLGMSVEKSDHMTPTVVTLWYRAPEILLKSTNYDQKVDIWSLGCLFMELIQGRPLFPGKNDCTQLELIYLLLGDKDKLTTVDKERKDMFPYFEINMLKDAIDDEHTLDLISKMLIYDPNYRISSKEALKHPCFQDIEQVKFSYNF
Sequence of Protein kinase 7 (PK7), Plasmodium falciparum 3D7 (PF3D7_0213400) (Q7YTF7 1-343): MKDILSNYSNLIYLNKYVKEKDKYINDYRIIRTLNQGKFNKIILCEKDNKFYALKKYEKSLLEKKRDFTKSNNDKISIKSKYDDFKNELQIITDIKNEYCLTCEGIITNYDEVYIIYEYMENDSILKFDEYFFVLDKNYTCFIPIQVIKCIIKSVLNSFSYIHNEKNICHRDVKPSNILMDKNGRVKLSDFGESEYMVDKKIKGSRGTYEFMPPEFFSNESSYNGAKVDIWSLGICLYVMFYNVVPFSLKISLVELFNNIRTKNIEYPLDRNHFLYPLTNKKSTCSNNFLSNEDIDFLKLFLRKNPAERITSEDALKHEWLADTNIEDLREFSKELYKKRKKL
Sequence of Calcium-dependent protein kinase 4 (Plasmodium falciparum (isolate 3D7)) (Q8IBS5 whole entry, looked up): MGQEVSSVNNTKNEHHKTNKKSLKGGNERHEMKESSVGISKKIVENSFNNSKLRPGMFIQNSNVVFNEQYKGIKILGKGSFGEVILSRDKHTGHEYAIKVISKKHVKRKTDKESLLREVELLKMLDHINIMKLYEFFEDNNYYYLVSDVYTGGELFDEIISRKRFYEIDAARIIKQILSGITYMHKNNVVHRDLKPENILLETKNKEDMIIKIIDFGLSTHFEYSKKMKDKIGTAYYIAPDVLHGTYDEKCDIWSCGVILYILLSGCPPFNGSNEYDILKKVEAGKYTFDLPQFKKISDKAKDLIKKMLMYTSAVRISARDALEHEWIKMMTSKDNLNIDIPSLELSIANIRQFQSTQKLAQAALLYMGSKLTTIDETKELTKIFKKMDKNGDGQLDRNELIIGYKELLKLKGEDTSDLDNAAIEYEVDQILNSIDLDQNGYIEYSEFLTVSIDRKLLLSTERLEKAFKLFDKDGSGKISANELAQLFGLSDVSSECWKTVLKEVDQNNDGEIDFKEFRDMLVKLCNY
Sequence of L-lactate dehydrogenase (Plasmodium falciparum (isolate CDC / Honduras)) (Q27743 whole entry, looked up): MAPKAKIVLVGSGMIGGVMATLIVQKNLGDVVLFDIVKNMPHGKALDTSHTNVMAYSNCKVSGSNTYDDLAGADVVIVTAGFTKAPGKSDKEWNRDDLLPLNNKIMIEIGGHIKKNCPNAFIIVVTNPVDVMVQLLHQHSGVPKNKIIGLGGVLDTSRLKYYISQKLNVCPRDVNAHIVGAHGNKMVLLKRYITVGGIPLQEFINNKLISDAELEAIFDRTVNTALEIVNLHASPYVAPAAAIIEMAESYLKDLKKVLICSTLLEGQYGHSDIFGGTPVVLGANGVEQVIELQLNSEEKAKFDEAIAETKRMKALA
Sequence of Calcium-dependent protein kinase 1 (Plasmodium falciparum (isolate 3D7)) (P62344 whole entry, looked up): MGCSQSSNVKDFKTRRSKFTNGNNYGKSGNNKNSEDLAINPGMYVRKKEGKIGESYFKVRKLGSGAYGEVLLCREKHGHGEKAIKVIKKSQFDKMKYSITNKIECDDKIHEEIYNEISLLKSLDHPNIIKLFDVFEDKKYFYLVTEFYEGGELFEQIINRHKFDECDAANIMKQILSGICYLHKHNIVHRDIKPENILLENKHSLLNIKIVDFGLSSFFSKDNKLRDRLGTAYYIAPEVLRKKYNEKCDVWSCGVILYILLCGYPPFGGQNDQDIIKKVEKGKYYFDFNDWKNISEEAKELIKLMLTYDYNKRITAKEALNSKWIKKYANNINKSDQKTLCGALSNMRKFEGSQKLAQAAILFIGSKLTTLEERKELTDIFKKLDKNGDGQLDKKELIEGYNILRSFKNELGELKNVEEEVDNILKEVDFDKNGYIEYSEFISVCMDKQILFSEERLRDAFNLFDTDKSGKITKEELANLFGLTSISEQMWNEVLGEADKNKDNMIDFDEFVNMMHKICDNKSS

For `O=C(NCCN1CCCC1)c1cccc(-c2ccc(-c3nc4ccccc4[nH]3)s2)c1`, the figures for the growth inhibition in assay [1] and in assay [4] were 13% and 96% (active), respectively. The figures for the inhibition in assay [2] and in assay [3] were 27% and 4%, respectively. Besides, the outcome in assay [5], in assay [6], in assay [7] and in assay [8] was inactive.
As for `COc1ccc2nccc([C@@H](O)CN3CCC(NCc4ccc5c(n4)NCCC5)CC3)c2c1`, the growth inhibition was 39% in assay [1] and 101% (active) in assay [4]. The inhibition in assay [2] was 21%; in assay [3] it was -3%. Further, the outcome in assay [5], in assay [6], in assay [7] and in assay [8] was inactive.
Take `CC(C)(C)c1ccc(NC(=O)c2ccc(CN3CCCN(Cc4cccc(O)c4)CC3)cc2)cc1`: the growth inhibition in assay [1] was 62% (active); in assay [4], 102% (active). Besides, the inhibition was 54% (active) in assay [2] and 1% in assay [3]. In addition, the result in assay [5], in assay [6], in assay [7] and in assay [8] was inactive.
On to `O=C(NCCN1CCOCC1)c1ccc(O)c(-c2cccc(C(F)(F)F)c2)c1`, for which the growth inhibition in assay [1] is 48%; in assay [4], 95% (active). For the same molecule, the results for the inhibition in assay [2] and in assay [3] were -1% and 3%, respectively. Moreover, the outcome in assay [5], in assay [6], in assay [7] and in assay [8] was inactive.
With `CC(C)CN1C(=O)c2ccccc2C(C(=O)Nc2cccc(C#N)c2)C1c1cccs1` (stereo not given), the growth inhibition is 100% (active) in assay [1] and 101% (active) in assay [4]. For the same molecule, the inhibition in assay [2] is 11%; in assay [3], -4%. Moreover, the result in assay [5], in assay [6], in assay [7] and in assay [8] was inactive.
Turning to `Cc1noc(C)c1-c1cccc(CNCc2cccc(-c3cccc(-c4nc5ccccc5[nH]4)c3)c2)c1`, the growth inhibition in assay [1] was 54% (active); in assay [4], 102% (active). Besides, the inhibition was 22% in assay [2] and 2% in assay [3]. Moreover, the outcome in assay [5], in assay [6], in assay [7] and in assay [8] was inactive.
Turning to `O=C(CNC(=O)c1ccc(O)cc1)Nc1cccc(-c2cccc(-c3nc4ccc(C(F)(F)F)cc4[nH]3)c2)c1`, the growth inhibition in assay [1] is 28%; in assay [4], 96% (active). Further, the inhibition in assay [2] was 63% (active); in assay [3], 5%. In addition, the outcome in assay [5], in assay [6], in assay [7] and in assay [8] was inactive.
Consider `CS(=O)(=O)c1ccc(CNCc2cccc(-c3ccc(-c4nc5ccc(C(F)(F)F)cc5[nH]4)cc3)c2)cc1`, for which the growth inhibition in assay [1] is 96% (active); in assay [4] it was 101% (active). Also, the inhibition in assay [2] was 31%; in assay [3] it was 4%. In addition, the result in assay [5], in assay [6], in assay [7] and in assay [8] was inactive.
On to `CCCCCCn1c(Sc2ccc(C#N)c([N+](=O)[O-])c2)nnc1-c1cccc(Cl)c1`, for which the growth inhibition in assay [1] was 90% (active); in assay [4], 96% (active). The values for the inhibition in assay [2] and in assay [3] were 17% and 1%, respectively. Also, the outcome in assay [5], in assay [6], in assay [7] and in assay [8] was inactive.
On to `Cc1ccccc1C1CCN(C2CCC(NC(=O)/C=C/c3cc(F)ccc3F)CC2)CC1` (stereo not given), for which the growth inhibition in assay [1] is 36%; in assay [4], 85% (active). The values for the inhibition in assay [2] and in assay [3] were 47% and -2%, respectively. Moreover, the outcome in assay [5], in assay [6], in assay [7] and in assay [8] was inactive.
Consider `CCN1CCC(N(Cc2ccc(-c3ccc(C(F)(F)F)cc3)cc2)C(=O)Cn2c(CCc3cccc(F)c3F)nc(=O)c3ccccc32)CC1`, for which the growth inhibition in assay [1] and in assay [4] was 95% (active) each time. Moreover, the inhibition in assay [2] was 99% (active); in assay [3] it was 3%. For the same molecule, the result in assay [5], in assay [6], in assay [7] and in assay [8] was inactive.
In the case of `COc1ccc(-c2cnc3[nH]cc(-c4ccc(C(=O)O)cc4)c3c2)cn1`, the growth inhibition is 99% (active) in assay [1] and 95% (active) in assay [4]. For the same molecule, the results for the inhibition in assay [2] and in assay [3] were 35% and -1%, respectively. Besides, the result in assay [5], in assay [6], in assay [7] and in assay [8] was inactive.
On to `O=[N+]([O-])c1ccc(Nc2nc(NN=Cc3ccc(-c4ccc([N+](=O)[O-])cc4)o3)nc(Nc3ccccc3)n2)cc1`, for which the growth inhibition in assay [1] is 74% (active); in assay [4], 101% (active). The inhibition in assay [2] is -9%; in assay [3], -5%. For the same molecule, the outcome in assay [5], in assay [6], in assay [7] and in assay [8] was inactive.
`CCOc1cc(C(=O)N[C@@H](Cc2ccccc2)[C@H](O)CNCc2cc(OC)cc(OC)c2)cc(N2CCCC2=O)c1`: the growth inhibition in assay [1] was 63% (active); in assay [4], 94% (active). The inhibition in assay [2] is 0%; in assay [3], 4%. The result in assay [5], in assay [6], in assay [7] and in assay [8] was inactive.
`CC1CN(C(=O)c2sc3ccccc3c2Cl)CC(C)O1` (stereo not given): the results for the growth inhibition in assay [1] and in assay [4] were 98% (active) and 101% (active), respectively. Moreover, the inhibition was -5% in assay [2] and 3% in assay [3]. For the same molecule, the outcome in assay [5], in assay [6], in assay [7] and in assay [8] was inactive.
On to `CCN1CCCC(CNC(=O)/C(=C/C=C/c2cc3cc(Cl)c(Cl)cc3[nH]2)OC)C1` (stereo not given), for which the growth inhibition in assay [1] is 89% (active); in assay [4], 93% (active). The inhibition in assay [2] was 33%; in assay [3] it was -1%. For the same molecule, the outcome in assay [5], in assay [6], in assay [7] and in assay [8] was inactive.
As for `CC(C)c1ccc(CN2CCC(CNC(=O)c3cc(-c4ccc(N(C)C)cc4)cs3)C2)cc1` (stereo not given), the growth inhibition in assay [1] was 32%; in assay [4], 83% (active). The inhibition in assay [2] was 36%; in assay [3], 5%. The outcome in assay [5], in assay [6], in assay [7] and in assay [8] was inactive.
On to `CCN1CCN(c2cc(C)c3cc(NC(=O)c4ccc(OC)c([N+](=O)[O-])c4)ccc3n2)CC1`, for which the growth inhibition in assay [1] was 93% (active); in assay [4] it was 100% (active). The inhibition in assay [2] is 25%; in assay [3] it was 0%. Moreover, the result in assay [5], in assay [6], in assay [7] and in assay [8] was inactive.
Turning to `Cc1cc([N+](=O)[O-])ccc1N1CCN(CCCCNC(=O)c2ccc(NC(=O)c3ccc(Cl)cc3)cc2)CC1`, the growth inhibition in assay [1] is -1%; in assay [4], 92% (active). Further, the inhibition is 33% in assay [2] and 2% in assay [3]. Moreover, the outcome in assay [5], in assay [6], in assay [7] and in assay [8] was inactive.
`O=C(CN(c1cccc(C(F)(F)F)c1)S(=O)(=O)c1ccc(Cl)cc1)NCCC(c1ccccc1)c1ccccc1`: the growth inhibition is 50% (active) in assay [1] and 94% (active) in assay [4]. Also, the values for the inhibition in assay [2] and in assay [3] were 14% and -2%, respectively. The result in assay [5], in assay [6], in assay [7] and in assay [8] was inactive.
